Screens as filed in PubChem.
MgrA DNA FP: modulators of Staphylococcus aureus MgrA DNA binding. 84,000 tested, 0.13% active. fluorescence polarization. inhibition, % (concentration not given with the values); in the data active = inhibition above about 30%, passing the limit was not always enough;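 also: 0% = protein plus DNA without compound and 100% = DNA alone without protein; higher means less MgrA bound to DNA so lower polarization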
The depositor's hits bear a star. Only a selection was taken, and hits are over-represented in it overall.

SMILES | MgrA DNA FP
COC(=O)C1=CN2C(C=C1)C(C(=O)OC)(C(=O)OC)[C@@H](c1cccnc1)[C@@H]2C#N (some centres not stated) | 52*
Cc1ccc2occ(CN3CC=C(c4ccc(F)cc4)CC3)c(=O)c2c1 | -2
O=c1cccc2n1CC1CC2CN(CC(O)/C=N/n2cnnc2)C1 (configuration not stated) | 6
CN1C(=O)/C(=C/c2ccc(I)o2)C(=O)NC1=S | 98*
O=[N+]([O-])c1ccc(N2CCCNCC2)nc1 | -2
O=[N+]([O-])c1ccc(N2CCCCC2)c2nonc12 | 16
C[N+]1(CCOCC2CCC[N+]3(C)CCCCC23)CCCCC1 (configuration not stated) | 2
Cc1cccc(NC2=NC(C)CS2)c1 (configuration not stated) | 0
COc1ccc(-n2c(C)cc(/C=C3/C(=O)NC(=O)N(Cc4ccco4)C3=O)c2C)cc1 | 7
C=CCN1C(=O)/C(=C/c2ccco2)C(=O)NC1=S | 38
